Measurements published in article PMC4336329 (PLoS ONE, 2015).
The whole screen tested about 310,000 compounds, of which about 14,000 (4.5%) showed an effect of 50% or more. Effects have a minus sign here. The entries come from a sample that favours strong results as a whole.

Molecular target: human ether-à-go-go-related gene (hERG) potassium channel (human, UniProt Q12809)
Assay: primary screen, population patch clamp on CHO cells stably expressing hERG; higher = less effect of the substance
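Also: peak tail current of the secondary pulse compared with the same well before compound.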

Sequence of human ether-à-go-go-related gene (hERG) potassium channel (Q12809 whole entry, looked up): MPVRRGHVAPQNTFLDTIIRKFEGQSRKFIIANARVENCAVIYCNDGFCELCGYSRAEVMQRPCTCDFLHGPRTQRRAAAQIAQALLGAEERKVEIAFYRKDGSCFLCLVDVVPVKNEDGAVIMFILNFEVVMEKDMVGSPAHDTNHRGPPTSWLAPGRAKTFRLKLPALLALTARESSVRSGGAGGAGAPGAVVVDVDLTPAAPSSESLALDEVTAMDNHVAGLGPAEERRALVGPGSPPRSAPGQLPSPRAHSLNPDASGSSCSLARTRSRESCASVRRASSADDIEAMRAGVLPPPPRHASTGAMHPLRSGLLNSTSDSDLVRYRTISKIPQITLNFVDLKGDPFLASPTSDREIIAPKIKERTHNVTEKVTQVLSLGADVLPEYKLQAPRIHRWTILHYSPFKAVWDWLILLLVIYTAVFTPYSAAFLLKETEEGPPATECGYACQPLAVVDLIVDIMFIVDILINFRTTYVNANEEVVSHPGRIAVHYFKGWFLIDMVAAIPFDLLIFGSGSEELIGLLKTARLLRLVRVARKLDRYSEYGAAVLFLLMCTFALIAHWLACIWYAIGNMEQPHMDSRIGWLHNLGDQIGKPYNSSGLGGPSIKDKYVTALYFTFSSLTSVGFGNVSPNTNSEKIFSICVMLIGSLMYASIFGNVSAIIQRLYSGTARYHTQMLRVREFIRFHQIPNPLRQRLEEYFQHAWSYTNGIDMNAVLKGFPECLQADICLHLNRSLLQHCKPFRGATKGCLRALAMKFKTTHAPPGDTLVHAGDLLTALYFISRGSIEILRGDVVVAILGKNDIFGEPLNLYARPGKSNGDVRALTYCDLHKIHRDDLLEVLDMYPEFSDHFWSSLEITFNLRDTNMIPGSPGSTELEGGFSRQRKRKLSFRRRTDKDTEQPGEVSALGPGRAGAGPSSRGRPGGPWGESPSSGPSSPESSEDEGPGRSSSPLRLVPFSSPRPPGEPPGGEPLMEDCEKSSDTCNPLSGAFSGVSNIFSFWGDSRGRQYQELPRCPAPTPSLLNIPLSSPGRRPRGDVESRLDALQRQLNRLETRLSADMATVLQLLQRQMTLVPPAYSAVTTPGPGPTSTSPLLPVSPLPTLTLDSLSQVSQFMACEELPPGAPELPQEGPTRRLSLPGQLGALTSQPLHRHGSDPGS

Row | Structure (SMILES) | hERG current change (%, negative = inhibition) at 10uM [%]
1 | OC1(c2ccc(Cl)cc2)CCN(Cc2cn[nH]c2-c2ccccc2)CC1 | -77.7
2 | COc1cc(N/C=C2\CC(=O)NC(C)=C2C#N)cc(OC)c1OC | 19.6
3 | CC[C@H](C)[C@@H](C(=O)N1CCNCC1)n1cc([C@@H](N)CC(C)C)nn1.Cl | 11.9
4 | Nc1nc(N2CCN(c3ccccc3)CC2)n[nH]1 | 4.2
5 | Cc1ccc(N2CC(C(=O)OCc3nc(N)nc(Nc4ccccc4C)n3)CC2=O)cc1 (stereo not shown) | -32.8
6 | CC(C)(C)CN1CCN(Cc2cc3ccccc3[nH]2)CC1CCO (stereo not shown) | -8.03
7 | COc1ccc2[nH]cc(C(O)CN3CCN(c4ccccc4F)CC3)c2c1 (stereo not shown) | -22
8 | COc1ccc2nc(NS(=O)(=O)c3ccc(NC(C)=O)cc3)sc2c1 | 14
9 | O=c1cc(CN2CCN(Cc3ccc(F)cc3)C(CCO)C2)[nH]c2ccccc12 (stereo not shown) | -61.2
10 | COc1ccccc1CN1CCCC(CNC(=O)c2cccc3ccccc23)C1 (stereo not shown) | -47.8
11 | CC1(C)SC2c3ccccc3C(=O)N2[C@@H]1C(=O)NC1CC1 (stereo partly shown) | 9.97
12 | O=C(CSc1nnc(-c2ccncc2)n1Cc1ccco1)N1c2ccccc2Sc2ccc(Cl)cc21 | -2.92
13 | COc1cccc(NC(=O)N2CCCC2C(=O)Nc2ccc3c(c2)OCO3)c1 (stereo not shown) | 15.8
14 | CCOC(=O)c1ccc(NC(=O)c2cc3c(s2)CCC3)cc1 | 6.15
15 | COc1cc(/C=N/NC(=O)c2cccc(NC(=O)c3ccccc3Cl)c2)ccc1O | -55.6
16 | CCCCCn1c(SCCCC)nc2c1c(=O)[nH]c(=O)n2C | -3.74
17 | COc1ccc(NC(=O)CN2CCN(c3ccc(F)cc3)CC2)cc1 | -4.62
18 | C=CCn1c(CSCc2ccccc2)nnc1SCC(=O)N1CCN(c2ccccc2)CC1 | -23.6
19 | O=C(CCCCCn1c(=O)[nH]c2ccccc2c1=O)NCCCN1CCN(c2ccccc2F)CC1 | -79.2
20 | COc1ccc(C(=O)C[n+]2cccc(C)c2)cc1.[Br-] | 13

Row | Structure (SMILES) | hERG current change (%, negative = inhibition) at 10uM [%]
21 | O=C(NCc1ccco1)/C(=C/c1ccc(Br)cc1)NC(=O)c1ccco1 | 0.657
22 | CCN(CC)CCCn1c2c(c(SCC(=O)Nc3cccc(C(C)=O)c3)nc1=O)CCC2 | -59.4
23 | CCNC(=O)N1CCN(CCCC(c2ccc(F)cc2)c2ccc(F)cc2)CC1.Cl | -82.3
24 | CN(CCC#N)C(=O)COC(=O)c1ccc(Cl)c(S(N)(=O)=O)c1 | 21.8
25 | CC(Sc1ncnc2ccccc12)C(=O)Nc1ccc2c(c1)OCCO2 (stereo not shown) | 5.25
26 | CNC(=S)NNC(=O)c1cccn(Cc2cccc(C(F)(F)F)c2)c1=O | 22.2
27 | CCOC(=O)c1c(C)n(Cc2ccccc2)c2ccc(O)cc12 | 4.43
28 | COc1ccc(Cc2noc(CN3CCCN(C4Cc5ccccc5C4)CC3)n2)cc1OC | -67
29 | O=C(C1CCN(CCCc2ccccc2)CC1)N(CCc1ccccc1)Cc1ccccc1.O=C(O)C(=O)O | -75
30 | O=C(CSc1nnc(Cc2cc(=O)[nH]c(=O)[nH]2)n1-c1ccc(Cl)cc1)NC1CCCC1 | 10.7
31 | COc1ccc(-c2cn(-c3ccccc3)c3[n+]2CCS3)cc1 | -38
32 | COc1ccc2c(c1)C1C=CCC1C(c1cc3c(cc1Br)OCO3)N2 (stereo not shown) | 1.4
33 | COc1ccc(/C=N/NC(=O)c2cccnc2)cc1CN1CCc2ccccc2C1 | -17.9
34 | CN(C)c1ccc(N/C=C/C(=O)c2ccco2)cc1 | 4.67
35 | O=[N+]([O-])c1ccc(OCCOCCOc2ccc([N+](=O)[O-])cc2)cc1 | -16.6
36 | COc1cccc(C(O)c2nc3ccccc3n2C)c1 (stereo not shown) | 3.27
37 | COC(=O)C1(Cc2cc(-c3ccc(Cl)cc3)no2)CCN(C(=O)OC(C)(C)C)CC1 | -22.8
38 | CCN1CCN(c2oc(-c3ccc([N+](=O)[O-])cc3)nc2C#N)CC1 | -53.1
39 | O=S1(=O)CCN=C2SC3=C(CCCC3)N21 | 1.25
40 | CCOc1ncccc1C(=O)Nc1cccc(S(=O)(=O)NC2=NCCC2)c1 | -6.34

Row | Structure (SMILES) | hERG current change (%, negative = inhibition) at 10uM [%]
41 | O=C(NCCN1CCOCC1)c1c(O)nc2ccccn2c1=O | 10.9
42 | Cc1cc(C)c(Cn2c(=O)n(CCCC(=O)NCc3ccco3)c(=O)c3sccc32)c(C)c1 | 6.15
43 | CCC1(CC)C(=O)N(C)C(=O)NC1=Nc1ccccc1 | 15.8
44 | O=C1CC2(CCN(C(=O)c3ccccc3Cl)CC2)Oc2ccccc21 | -72.7
45 | Cc1onc(-c2c(Cl)cccc2Cl)c1C(=O)NC(=S)N1CCOCC1 | 6
46 | CC(=O)N1CCN(Cc2nc3cc(NC(=O)c4cccs4)ccc3n2C)CC1 | 13.8
47 | CC(C)CN(C(=O)Cn1c(C(F)(F)F)nc2ccccc21)C1CCS(=O)(=O)C1 (stereo not shown) | -9.53
48 | O=C(COC(=O)c1cccc(Br)c1)Nc1cccc2c1C(=O)c1ccccc1C2=O | 4.56
49 | CC(C)Cn1c(N)c(C(=O)COC(=O)c2cc(C(F)(F)F)nc3ccccc23)c(=O)n(C)c1=O | 0.872
50 | O=C1OC(c2ccc3c(c2)OCO3)N(C(=O)c2ccc(Cl)c(Cl)c2)c2ccccc21 (stereo not shown) | 15.1
51 | O=c1c2ccccc2nc(-c2ccccc2)n1Cc1ccc(Cl)cc1 | -15.7
52 | O=C(CCN1CCN(c2ccccc2)CC1)Nc1ccccc1F | 8.14
53 | Cc1ccc(Cn2nnc3c(=O)[nH]c(C4CCCN(S(=O)(=O)c5ccccc5F)C4)nc32)cc1 (stereo not shown) | 12.2
54 | CCOc1ccc2oc(C(=O)NCc3ccccc3CN3CCCC3)c(C)c2c1 | -66.2
55 | O=C(/C=C/c1ccccc1)N/C(=C/c1ccccc1)C(=O)N1CCOCC1 | -58.8
56 | O=C(COc1ccccc1)OCc1cc(-c2ccco2)on1 | 5.99
57 | CCCCNC(=O)O[C@H]1C[C@@H]2CCN3C(=O)CCC(C)(C)[C@H](C1)[C@H]23 | -23.5
58 | O=C(Nc1ccc2c(c1)OCO2)Nc1ccc(Cl)cc1Cl | 9.53
